Experimental findings from PubChem BioAssay are described below.

Activity calls are given as the source filed them. Unless noted, how the calls were made is not given here.

The nature of assay [1]: HepG2 liver cancer cell viability effects, profiling panel, resazurin fluorescence, 24 h, PK04 Diversity Set (AID 1172). Further: test concentration not given here. The settings on record: higher = more signal. For orientation: Resazurin is reduced to fluorescent resorufin, in cell work by metabolically active cells.
Assay [2] is described as follows: basal S. cerevisiae growth modulation, no modifier, primary screen, OD600, strain BY4716, 24 h, basal condition (AID 1173). The conditions noted are these: OD600, 24 h, higher = more signal, called active from +8 up or from −8 down.
Assay [3] is described as follows: MM1S myeloma cell viability, profiling panel, resazurin fluorescence, basal, 24 h, PK04 Diversity Set (AID 1174).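 Further: MM1S multiple myeloma cell line; test concentration not given here.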 The settings on record: higher = more signal, called active from +8 up or from −8 down.
The target in assay [4] is Dihydroorotate dehydrogenase (quinone), mitochondrial (Plasmodium falciparum (isolate 3D7)) (UniProt Q08210). Description: PfDHODH enzyme inhibitors, primary screen, biochemical, C-terminal His tag, absorbance 600 nm (AID 1175).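 Further: recombinant parasite enzyme with a five histidine tag at its C terminus; test concentration not given here.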 The settings on record: DCIP absorbance 600 nm, higher = more signal, called active from +8 up or from −8 down.
Assay [5] can be described thus: P. aeruginosa biofilm formation inhibitors, primary screen, strain PAO1, LB-PBS medium, absorbance 600 nm (AID 1176). Further: test concentration not given here. The conditions noted are these: P. aeruginosa PAO1 growth/biofilm, A600, 12 h; higher = more signal.
A short description of assay [6]: S. cerevisiae RM11-1a growth modifiers, primary screen, strain RM11-1a, OD600, basal, 24 h (AID 1177).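 Further: cultures grown under basal conditions with no added stressor; test concentration not given here.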 The conditions noted are these: OD600, 24 h, higher = more signal, called active from +8 up or from −8 down.
A short description of assay [7]: E. coli acrAB mutant growth effects, primary screen, E. coli filamentation inducers, strain DRC39, OD650, 24 h (AID 1178).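 Further: growth measured as culture turbidity by optical density at 650 nm; test concentration not given here.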 The conditions noted are these: higher = more signal, called active from +8 up or from −8 down.
Assay [8] is described as follows: E. coli acrAB mutant growth effects, primary screen, E. coli filamentation inducers, strain DRC39, OD650, 48 h (AID 1179).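 Further: screen aims at cell division blockers that make cells filament.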 The settings on record: E. coli DRC39 delta-acrAB growth, higher = more signal, called active from +8 up or from −8 down.
A short description of assay [9]: RPMI8226 myeloma cell viability, profiling panel, resazurin fluorescence, basal, 24 h, PK04 Diversity Set (AID 1180).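 Further: RPMI8826 multiple myeloma cell line at 5000 cells per well; test concentration not given here.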 The conditions noted are these: higher = more signal.
The target in assay [10] is E3 ubiquitin-protein ligase XIAP (Homo sapiens) (UniProt P98170). Nature of the assay: XIAP binders, primary screen, biophysical, small-molecule microarray, fluorescence 635 nm (AID 1181).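 Further: score merges 667 nm emission and signal to noise over triplicate slides.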 The conditions noted are these: small-molecule microarray binding, higher = more signal.
Chain of E3 ubiquitin-protein ligase XIAP (Homo sapiens) (P98170 whole entry, looked up): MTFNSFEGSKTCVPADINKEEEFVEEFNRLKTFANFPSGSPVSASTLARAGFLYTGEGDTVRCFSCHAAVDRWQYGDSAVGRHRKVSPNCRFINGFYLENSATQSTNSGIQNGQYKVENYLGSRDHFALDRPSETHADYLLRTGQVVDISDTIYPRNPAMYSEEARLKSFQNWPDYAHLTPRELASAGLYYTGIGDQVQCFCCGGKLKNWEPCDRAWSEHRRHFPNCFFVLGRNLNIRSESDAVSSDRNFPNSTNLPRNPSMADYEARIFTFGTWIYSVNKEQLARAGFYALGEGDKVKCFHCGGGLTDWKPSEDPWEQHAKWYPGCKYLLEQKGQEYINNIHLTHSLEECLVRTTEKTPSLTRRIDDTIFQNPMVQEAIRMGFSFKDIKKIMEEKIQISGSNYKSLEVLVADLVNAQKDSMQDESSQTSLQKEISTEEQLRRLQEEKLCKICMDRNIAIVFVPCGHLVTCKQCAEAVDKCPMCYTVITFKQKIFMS

Chain of Dihydroorotate dehydrogenase (quinone), mitochondrial (Plasmodium falciparum (isolate 3D7)) (Q08210 whole entry, looked up): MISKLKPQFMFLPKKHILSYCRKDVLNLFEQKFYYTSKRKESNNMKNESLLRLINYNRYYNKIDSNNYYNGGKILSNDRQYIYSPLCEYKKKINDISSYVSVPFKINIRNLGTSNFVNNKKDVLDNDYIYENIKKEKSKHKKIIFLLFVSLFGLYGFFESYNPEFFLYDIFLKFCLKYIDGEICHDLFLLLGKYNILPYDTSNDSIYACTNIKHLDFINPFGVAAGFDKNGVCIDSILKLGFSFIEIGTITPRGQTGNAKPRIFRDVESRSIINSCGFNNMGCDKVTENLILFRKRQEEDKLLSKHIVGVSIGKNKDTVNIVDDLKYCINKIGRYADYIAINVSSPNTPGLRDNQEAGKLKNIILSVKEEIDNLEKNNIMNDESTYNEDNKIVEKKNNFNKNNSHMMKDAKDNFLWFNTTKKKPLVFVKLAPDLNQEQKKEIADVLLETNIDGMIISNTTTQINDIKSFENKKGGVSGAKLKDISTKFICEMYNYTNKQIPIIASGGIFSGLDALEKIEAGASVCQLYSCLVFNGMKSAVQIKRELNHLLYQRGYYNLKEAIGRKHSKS

With `CC(C)C(=C=CC[C@H](O)c1ccc(OCCO)cc1)C[C@H](O)c1ccccn1`, the z-score in [1] is 0.748; in assay [2] it was -1.7 (inactive); in assay [3], 0.143 (inactive); in assay [5] it was 0.379 (inactive); in assay [6], 0.673 (inactive); in assay [7] it was 1.37 (inactive). Further, the z-score in assay [8] is 0.879 (inactive); in [9], 0.986. Also, the composite z-score in assay [4] was -0.575 (inactive); in assay [10], 0.244.

Turning to `COc1ccc(CCNC(=O)[C@@H]2c3ccccc3C(=O)N(Cc3cc(C(F)(F)F)cc(C(F)(F)F)c3)[C@H]2c2ccc(CO)cc2)cc1`, the z-score is 0.317 in [1]; -0.662 (inactive) in assay [2]; -0.295 (inactive) in assay [3]; 0.279 (inactive) in [5]; 0.864 (inactive) in [6]; 0.619 (inactive) in assay [7]. Further, the z-score was 0.591 (inactive) in assay [8] and 0.451 in assay [9]. The composite z-score is -0.928 (inactive) in [4] and -0.213 in [10].

`COC(=O)[C@@]1(Cc2ccc(OC)cc2)[C@H]2c3cc(C(=O)N(C)C)n(CCO)c3C[C@H]2CN1C(=O)c1ccccc1`: the z-score in [1] was -0.822; in [2] it was 0.474 (inactive); in assay [3], -1.23 (inactive); in assay [5], 0.33 (inactive); in assay [6], -0.562 (inactive); in assay [7], -0.748 (inactive). The figures for the z-score in assay [8] and in [9] were -0.173 (inactive) and -0.915, respectively. In addition, the figures for the composite z-score in [4] and in assay [10] were -0.462 (inactive) and 0.0223, respectively.

Regarding `CN1C(=O)C2C=CC(C(O)c3ccc(F)cc3)N(Nc3ccccc3)C2C1=O` (stereo not given), the z-score in [1] is -1.05; in [2] it was 0.544 (inactive); in assay [3], -1.24 (inactive); in [5], 0.944 (inactive); in assay [6] it was 1.38 (inactive); in assay [7], -1.03 (inactive). Also, the z-score in assay [8] was -0.894 (inactive); in assay [9], -1.58. The results for the composite z-score in assay [4] and in [10] were 0.869 (inactive) and 0.0761, respectively.

Consider `CC(C)C[C@@H]1NC(=O)[C@@H]2C[C@H](C(=O)NCCCCN(C)C)[C@H](c3cccc(OCCO)c3)N2C1=O`, for which the z-score in assay [1] is 0.0064; in [2], -0.453 (inactive); in assay [3], 0.303 (inactive); in [5] it was 0.655 (inactive); in assay [6], -0.121 (inactive); in [7] it was 0.0825 (inactive). In addition, the z-score in assay [8] was -0.653 (inactive); in assay [9], -0.127. Further, the composite z-score in assay [4] was -1.21 (inactive); in assay [10] it was -0.0749.

`CCOC(=O)c1ccc(NC(=O)O[C@H]2[C@H](OC(=O)Nc3ccc4c(c3)OCO4)[C@@H](OC(=O)Nc3ccc4c(c3)OCO4)[C@@H](OC)O[C@@H]2CO)cc1`: the z-score was -0.741 in [1]; 1.1 (inactive) in [2]; -0.849 (inactive) in assay [3]; 2.08 (inactive) in [5]; 2.29 (inactive) in assay [6]; 1.04 (inactive) in [7]. Besides, the z-score was -0.0515 (inactive) in assay [8] and -0.836 in [9]. Further, the composite z-score in assay [4] was 0.0737 (inactive); in assay [10], 0.519.

For the compound `CC(C)(C)OC(=O)CC[C@@]1(C(=O)NCc2ccccc2)N=C(c2ccc(OCCCO)cc2)O[C@@H]1c1ccccc1N=[N+]=[N-]`, the z-score is -0.409 in assay [1]; 0.381 (inactive) in [2]; -1.36 (inactive) in assay [3]; 1.2 (inactive) in assay [5]; 1.99 (inactive) in [6]; 2.98 (inactive) in assay [7]. The values for the z-score in assay [8] and in [9] were 0.914 (inactive) and -0.362, respectively. The values for the composite z-score in assay [4] and in assay [10] were 1.45 (inactive) and 0.23, respectively.

In the case of `C=C(CCCC)/C(=C/C[C@@H](OC(=O)c1ccncc1)c1ccccc1OCCO)c1cnc2ccccc2c1`, the z-score is -0.846 in [1]; -2.19 (inactive) in [2]; -1.09 (inactive) in assay [3]; 1.07 (inactive) in [5]; -0.592 (inactive) in assay [6]; -0.334 (inactive) in [7]. Further, the z-score was -0.514 (inactive) in [8] and 0.133 in [9]. The composite z-score in assay [4] was -3.38 (inactive); in assay [10], -0.0599.

`CCCNC(=O)[C@@H]1c2ccccc2C(=O)N(C(C)C)[C@H]1c1ccc(CO)cc1`: the z-score was 0.321 in assay [1]; 0.121 (inactive) in assay [2]; 0.551 (inactive) in [3]; 0.127 (inactive) in assay [5]; 0.846 (inactive) in [6]; 0.313 (inactive) in [7]. Besides, the z-score in [8] was 1.31 (inactive); in [9], 0.497. Also, the composite z-score in [4] was -0.185 (inactive); in assay [10], -0.237.

For the compound `COCCCNC(=O)[C@@]1(Sc2ccc(C)cc2)CC(=O)N(C2CCCCC2)[C@@H]1c1ccc(CO)cc1`, the z-score was -0.0171 in [1]; -0.0904 (inactive) in assay [2]; 0.0246 (inactive) in assay [3]; -0.438 (inactive) in [5]; 0.0315 (inactive) in [6]; 0.235 (inactive) in [7]. The z-score in assay [8] was -0.195 (inactive); in [9] it was -0.577. Besides, the composite z-score is -0.0365 (inactive) in assay [4] and -0.191 in assay [10].

Regarding `[N-]=[N+]=NCc1ccccc1C[C@@]1(C(=O)N2CCOCC2)N=C(c2ccc(OCCCO)cc2)O[C@@H]1c1ccccc1`, the z-score in assay [1] is -0.932; in [2] it was -2.93 (inactive); in assay [3], -4.83 (inactive); in [5], 0.593 (inactive); in [6] it was -0.0165 (inactive); in assay [7], 0.834 (inactive). The z-score in assay [8] is -0.274 (inactive); in [9] it was -4.29. In addition, the figures for the composite z-score in [4] and in [10] were 0.192 (inactive) and 0.284, respectively.

For `C=CC1c2cc(O)c(OC)cc2CCN1Cc1cc2c(cc1Br)OCO2` (stereo not given), the z-score was -1.95 in assay [1]; -12.5 (active) in [2]; -2.21 (inactive) in [3]; -0.0065 (inactive) in [5]; -2.09 (inactive) in [6]; -0.929 (inactive) in assay [7]. Besides, the z-score was -1.69 (inactive) in assay [8] and -2.82 in [9]. In addition, the composite z-score in [4] was -7.6 (inactive); in [10] it was -0.0525.
